One may read the AC50 as the concentration giving half of the maximal activity seen.

The source of these data is PubChem BioAssay (EPA / NIEHS).

Assay [1] is described as follows: CCTE_Shafer_MEA_acute_per_burst_spike_number_mean: CCTE's Neural Acute Assay for Average Number of Spikes Per Burst, Shafer Lab (AID 2284015).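 Note: hits are decreases in mean spikes per burst versus baseline.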 In a few lines: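 Primary rat cortical neurons on 48-well MEA plates, treated on DIV 13 or 15 at 0.03-40 uM. Spontaneous activity recorded 40 min before and 40 min after compound at 37 C; percent change in mean spikes per single-electrode burst per well, fitted in the loss direction versus DMSO.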

Assay [2] in a line: CCTE_Shafer_MEA_acute_interburst_interval_mean: CCTE's Neural Acute Assay for Mean Interburst Interval, Shafer Lab (AID 2284016).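 Note: percent change of mean interburst interval versus each well's own pre-dose baseline; curves fitted for decrease in interburst interval relative to DMSO.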 A digest of the protocol: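 Primary rat cortical neurons on 16-electrode MEA wells were recorded 40 min at baseline on DIV 13 or 15, then 40 min after compound (0.03-40 uM), at 37 C. Value is percent change in mean interburst interval per well, DMSO as negative control.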

Assay [3] is described as follows: CCTE_Shafer_MEA_acute_burst_percentage_mean: CCTE's Neural Acute Assay for Percentage of Spikes in a Burst, Shafer Lab (AID 2284017).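 For AC50: curve fitted for loss of signal so potency reflects decreased burst percentage.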 A digest of the protocol: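 Primary rat cortical neurons on 16-electrode MEA wells; 40 min baseline recorded at DIV 13 or 15, then 40 min after compound (0.03-40 uM) at 37 C. Well-mean fraction of spikes in single-electrode bursts; percent change from baseline, DMSO as negative control.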

A short description of assay [4]: CCTE_Shafer_MEA_acute_burst_percentage_std: CCTE's Neural Acute Assay for Standard Deviation of Burst Percentage, Shafer Lab (AID 2284018).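 Note: fitted in the negative direction so actives lower burst percentage SD.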 A digest of the protocol:
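Value is percent change from baseline in the across-electrode SD of spikes-in-bursts percentage, wells with >/= 10 active electrodes. Acute 40-min exposure to 0.03-40 uM on DIV 13 or 15 rat cortical cultures, recorded at 37 C after 40-min baseline.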

Assay [5] can be described thus: CCTE_Shafer_MEA_acute_per_network_burst_spike_number_mean: CCTE's Neural Acute Assay for Average Number of Spikes in a Network Burst, Shafer Lab (AID 2284019).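 For AC50: curve fitted for loss of signal so actives reduce spikes per network burst.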 A digest of the protocol:
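Percent change from baseline in mean spikes per network burst, spikes detected at 8x rms noise. Each compound at 0.03-40 uM in at least three wells of rat cortical cultures, recorded 40 min before and 40 min during exposure.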

The nature of assay [6]: CCTE_Shafer_MEA_acute_per_network_burst_spike_number_std: CCTE's Neural Acute Assay for Standard Deviation of Number of Spikes in a Network Burst, Shafer Lab (AID 2284020).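 Note: fitted for decrease in spike-number SD versus DMSO so actives lower it.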 In a few lines: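 Endpoint: percent change from 40 min baseline in standard deviation of spikes per network burst, after 40 min compound exposure (0.03-40 uM, 37 C). Cortical rat neurons on MEA at DIV 13 or 15; spikes detected at 8x rms noise, 300-5000 Hz band-pass.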

Assay [7] can be described thus: CCTE_Shafer_MEA_acute_per_network_burst_electrodes_number_mean: CCTE's Neural Acute Assay for Mean Number of Electrodes in a Network Burst, Shafer Lab (AID 2284021).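 Note: curves fitted for decreases only so hits reduce electrodes per burst.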 A digest of the protocol: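 Readout: % change in mean electrodes active per network burst, post- vs pre-treatment, each well. Spikes detected at 8x rms noise after 300-5000 Hz band-pass; rat cortical cultures, DIV 13/15, compounds 0.03-40 uM, DMSO baseline.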

Assay [8] can be described thus: CCTE_Shafer_MEA_acute_network_burst_percentage: CCTE's Neural Acute Assay for Percentage of Network Bursts, Shafer Lab (AID 2284022).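 Note: curves fitted for loss so actives lower network burst percentage.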 In a few lines:
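Rat cortical cultures, DIV 13/15; 20 min equilibration, 40 min baseline, compound 0.03-40 uM, 40 min recording, 37 C. Spikes: 300-5000 Hz band-pass, threshold 8x rms noise. Readout: % change in network-burst spike fraction; loss direction vs DMSO.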

Assay [9] can be described thus: CCTE_Shafer_MEA_acute_cross_correlation_area: CCTE's Neural Acute Assay for Area of Cross Correlation, Shafer Lab (AID 2284024).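 Note: area under pooled inter-electrode spike cross-correlation near zero lag as percent change from own baseline; curves fitted for loss of cross-correlation area so actives lower synchrony.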 A digest of the protocol:
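Rat cortical cultures, DIV 13/15, MEA; spikes detected at 8x rms noise (300-5000 Hz band-pass). Compound 0.03-40 uM, ≥3 wells each. Readout: % change in pooled inter-electrode cross-correlation area vs own baseline; DMSO negative control.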

Assay [10] addresses Estrogen receptor (Homo sapiens) (UniProt P03372). As to the kind of experiment: CCTE_Deisenroth_AIME_96WELL_LUC_Active: CCTE's 96-well Estrogen Receptor Transactivation Assay with AIME metabolic competence (ERTA luciferase; metabolism positive), Deisenroth Lab (AID 2284023; active = hit-call score of the fitted dose curve at least 0.9, where 1 is the maximum). A digest of the protocol:
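Metabolism-positive mode: induced rat hepatic S9 in alginate microspheres conditions test solutions (0.002 - 200 uM, 10 points) for 2 hours. VM7Luc4E2 ER luciferase reporter cells then exposed 24 h; positive-direction fit against 17beta-estradiol, n=4 typical.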

Several values for one entry are separate records, joined by “and”; a condition that tells them apart may be missing. Identical values can stand only once. Results filed as inconclusive are left out. More than one record can exist for a structure, and the calls need not agree. Activity calls are given as the source filed them. Rule for the calls, unless noted: active = hit-call score of the fitted dose curve at least 0.9, where 1 is the maximum; inactive = score below 0.9.

Estrogen receptor (Homo sapiens), sequence (P03372 whole entry, looked up): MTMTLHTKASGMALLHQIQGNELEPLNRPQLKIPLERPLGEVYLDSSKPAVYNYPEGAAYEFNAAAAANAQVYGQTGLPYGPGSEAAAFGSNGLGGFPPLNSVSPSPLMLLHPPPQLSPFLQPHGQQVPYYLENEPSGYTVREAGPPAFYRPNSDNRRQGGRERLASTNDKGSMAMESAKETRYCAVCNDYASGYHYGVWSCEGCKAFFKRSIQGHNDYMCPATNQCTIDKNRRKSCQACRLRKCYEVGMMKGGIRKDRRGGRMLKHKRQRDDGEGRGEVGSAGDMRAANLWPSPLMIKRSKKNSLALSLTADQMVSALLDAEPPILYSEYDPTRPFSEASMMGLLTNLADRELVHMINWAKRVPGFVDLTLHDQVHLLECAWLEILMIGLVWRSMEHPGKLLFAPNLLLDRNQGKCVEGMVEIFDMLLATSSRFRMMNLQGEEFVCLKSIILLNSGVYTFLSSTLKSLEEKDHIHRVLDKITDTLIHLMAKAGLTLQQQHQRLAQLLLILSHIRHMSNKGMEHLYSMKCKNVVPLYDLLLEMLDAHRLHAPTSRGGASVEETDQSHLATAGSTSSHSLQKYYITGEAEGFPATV

`C#CCOS(=O)OC1CCCCC1Oc1ccc(C(C)(C)C)cc1` (configuration not stated): the AC50 in [1] is 33.6 µM (active); in [3], 32 µM (active); in assay [4] it was 34.6 µM (active). Moreover, the call in assay [2], in assay [5], in [6], in [7], in assay [8] and in assay [9] was inactive.

Take `Cc1c(F)c(F)c(COC(=O)C2C(/C=C(\Cl)C(F)(F)F)C2(C)C)c(F)c1F` (configuration not stated): the AC50 in [1] is 1.76 µM (active); in [3], 0.24 µM (active); in assay [5], 0.0326 µM (active); in assay [6], 0.0979 µM (active); in assay [7], 0.145 µM (active); in assay [8] it was 0.567 µM (active). Besides, the AC50 in assay [9] was 0.0953 µM (active). The compound was called inactive in assay [2] and in [4].

In the case of `Fc1ccc(Oc2ccnc3cc(Cl)cc(Cl)c23)cc1`, the compound was called inactive in assay [1], in [2], in assay [3], in [4], in assay [5] and in assay [6]. For the same compound, the outcome in assay [7], in assay [8] and in [9] was inactive.

In the case of `COC(=O)C(C)Oc1ccc(Oc2ccc(Cl)cc2Cl)cc1` (configuration not stated), the compound was called inactive in assay [1], in assay [2], in assay [4], in assay [5], in assay [6] and in [7]. For the same compound, the compound was classed as inactive in assay [9]. Also, the AC50 was 20 µM (active) in assay [3] and 25.7 µM (active) in assay [8].

On to `C=CCC1=C(C)[C@@H](OC(=O)[C@@H]2[C@@H](C=C(C)C)C2(C)C)CC1=O`, for which the outcome in assay [1], in assay [2], in assay [4], in [5], in assay [6] and in [9] was inactive. Moreover, the AC50 is 36.5 µM (active) in assay [3], 10.8 µM (active) in [7] and 31 µM (active) in assay [8].

On to `CC1COC(Cn2cncn2)(c2ccc(Oc3ccc(Cl)cc3)cc2Cl)O1` (configuration not stated), for which the call in assay [1], in [2], in assay [5], in [7], in [8] and in assay [9] was inactive. Also, the AC50 is 4.77 µM (active) in assay [3], 36.6 µM (active) in assay [4] and 3.5 µM (active) in [6].

Turning to `CC(C)Oc1cc(-n2nc(C(C)(C)C)oc2=O)c(Cl)cc1Cl`, the outcome in [1], in [3], in assay [4], in [5], in assay [6] and in [7] was inactive. Moreover, the call in assay [8] and in assay [9] was inactive. Besides, in [2], the AC50 is 4.16 µM (active).

Regarding `CCCC1COC(Cn2cncn2)(c2ccc(Cl)cc2Cl)O1` (configuration not stated), the AC50 is 20 µM (active) in assay [1]; 14.6 µM (active) in assay [3]; 9.03 µM (active) in [5]; 12.6 µM (active) in assay [6]; 15.2 µM (active) in assay [7]; 20 µM (active) in [8]. The compound was called inactive in [2], in [4] and in [9].

As for `COc1ccc(C(c2ccc(OC)cc2)C(Cl)(Cl)Cl)cc1`, the compound was called inactive in assay [1], in assay [2], in assay [4], in assay [5], in [6] and in assay [9]. The AC50 in [3] was 19.9 µM (active); in assay [7], 6.83 µM (active); in [8], 19.9 µM (active); in assay [10], 1.1 µM (active).

In the case of `C=CCC1=C(C)C(OC(=O)C2C(C=C(C)C)C2(C)C)CC1=O` (configuration not stated), the AC50 in [1] is 2.93 µM (active); in assay [2], 3.88 µM (active); in [3] it was 6.49 µM (active) and 2.93 µM (active); in [6], 0.727 µM (active); in assay [8], 7.43 µM (active) and 1.34 µM (active). The outcome in [1], in assay [2], in [4], in assay [5], in assay [6] and in assay [7] was inactive. In addition, the compound was classed as inactive in assay [9].

Consider `COP(N)(=O)SC` (configuration not stated), for which the compound was classed as inactive in assay [1], in [2], in [3], in assay [4], in [5] and in [6]. Further, the outcome in [7], in assay [8] and in assay [9] was inactive.

`Oc1ccccc1-c1ccccc1`: the AC50 in [10] was 68.8 µM (active).

On to `CON(C)C(=O)Nc1ccc(Cl)c(Cl)c1`, for which the compound was called inactive in assay [1], in [2], in assay [5], in [6], in [7] and in assay [8]. Besides, the outcome in [9] was inactive. Further, the AC50 in [3] is 8.54 µM (active); in [4] it was 0.649 µM (active).

As for `CCNc1nc(Cl)nc(NC(C)C)n1`, the result in assay [1], in [2], in assay [4], in assay [5], in assay [6] and in assay [7] was inactive. The result in [8], in assay [10] and in assay [9] was inactive. Moreover, the AC50 in assay [3] was 13.9 µM (active).

For the compound `CC(C)(C)c1ccc(CSc2cnn(C(C)(C)C)c(=O)c2Cl)cc1`, the AC50 was 3.63 µM (active) in assay [1]; 0.492 µM (active) in assay [2]; 2.67 µM (active) in assay [3]; 1.64 µM (active) in assay [5]; 2.12 µM (active) in assay [6]; 1.37 µM (active) in [7]. Besides, the AC50 is 3.29 µM (active) in assay [8] and 0.0277 µM (active) in [9]. The call in [4] was inactive.
